The values below come from PubChem BioAssay (NCI).

This is part of a sample that, as a whole, favours compounds with a hit. Of some 83,000 tested, about 20% had one in any assay.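 Single-concentration screen, 48 h exposure, 96-well plates. Endpoint: percent growth. Below 10 = active.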 Values without a mark were called inactive. Calls of active or inactive are those of the source.

This experiment concerns MCF7 breast. Briefly: NCI-60 one-dose screen, 48 h (100 = growth as untreated, 0 = no growth, -100 = all killed). The conditions noted are these: 10 µM unless noted. How it is done:
Growth inhibition of the MCF7 human tumor cell line is measured as a screen for anti-cancer activity. Cells are grown in 96 well plates and exposed to the test compound for 48 hours. Compounds are tested at a single concentration, which is 10^-5 M for most compounds. The reported endpoint is percent growth (GI% or GIPRCNT), where numbers from 0 - 100% represent growth inhibition, and numbers from -100% - 0 represent cell death. For example, a value of 40 represents 60% growth inhibition. A value of 0 means no net growth occurred over the course of the experiment. A value of -40 indicates 40% of cells at the beginning of the experiment died by the end of the experiment. A value of -100 means all cells are dead at the end of the experiment.
NCI-60 Human Tumor Cell Lines Screen was performed using the standard one-dose NCI protocol, which is described in more detail at https://dtp.cancer.gov/discovery_development/nci-60/default.htm.
Compounds with GIPRCNT values below 10 were considered active. Activity score was based on GIPRCNT using the following formula: […]
Score is 0 for GIPRCNT values of 100 or above, 50 for GIPRCNT values of 0, and 100 for GIPRCNT values of -100.
As to `C[n+]1c2ccccc2c(NC2CCNCC2)c2[nH]c3ccccc3c21`, the growth is 1.07% (active).

With `COc1ccc2c(c1)/C(=C\c1c[nH]c3ccc(F)cc13)C(=O)N2`, the growth was 60.3%.

For `CCCCOc1ccc(C(C)(C)c2ccc(OCCCC)cc2)cc1`, the growth is 104%.

As to `COc1ccc(-c2cn(-c3ccccc3)c(-c3ccccc3)n2)cc1OC`, the growth is 19.1%.

Consider `COc1ccc(C(=O)Nc2nc(-c3ccc(Cl)cc3)cs2)cc1`, for which the growth was 92.9%.

For `N#Cc1cnc2cc(OC[C@H](O)CO)c(NC(=O)CC3CSSC3)cc2c1Nc1ccc(OCc2cccc(F)c2)c(Cl)c1`, the growth was -69.2% (active).

For `NC(=Nc1ccccc1)SCCCCSC(N)=Nc1ccccc1`, the growth is 87.5%.

Regarding `C=C(C)[C@@H]1C/C=C(/C=O)CC[C@@H]2O[C@@]2(C)CC/C=C(\C)CC1`, the growth is 106%.

Take `COc1ccc2c(c1)nc(N)c1c3cc(C)c(C)cc3cn21`: the growth was 16.3%.

Regarding `COc1ccc(C(=O)C(C)Br)cc1OC` (stereo not given), the growth was 84.4%.

With `COc1ccc(-c2nn(-c3ccccc3)cc2/C=C2\SC(=S)N(CCc3ccc(O)cc3)C2=O)cc1`, the growth is 70.5%.

`CCCCC1Nc2nc(SC)n(C)c(=O)c2CN(Cc2ccccc2)C1=O` (stereo not given): the growth was 100%.

On to `O=C(O)c1ccc(NC(=O)c2cccc(Nc3ccnc(C(F)(F)F)c3)c2)cc1`, for which the growth is 96.8%.

For the molecule `O=C(Cc1ccccn1)C(F)(F)C(F)(F)C(F)(F)F`, the growth was 97.3%.

Consider `COc1ccc(/C=C2\NC(=S)NC2=O)cc1`, for which the growth was 99.9%.

Take `OC(c1cc(C(F)(F)F)nc2c(C(F)(F)F)cccc12)C1CCCCN1` (stereo not given): the growth was 21.8%.

Consider `COc1ccc(-c2csc(NC(=O)c3cc(O)c(O)c(O)c3)n2)cc1`, for which the growth is 60.6%.

Regarding `COC(=O)[C@]1(CCSC)N[C@H](c2cn(-c3ccccc3)nc2C)[C@@H]2C(=O)N(c3ccc(C)cc3)C(=O)[C@@H]21`, the growth is 102%.

For `COc1ccc(C2CC(c3ccc(OC)c(OC)c3)=NN2C(=O)c2cc(OC)c(OC)c(OC)c2)cc1` (stereo not given), the growth is 27.6%.

Turning to `COc1cccc2c1C(=O)c1c(O)c3c(c(O)c1C2=O)C[C@@](O)(/C(C)=N/NC(=O)c1cccc([N+](=O)[O-])c1)C[C@@H]3OC1CC(N)C(O)C(C)O1` (stereo not given in full), the growth is -8.97% (active).

For the molecule `O=C(Nc1ccc(Cl)cc1)Nc1ccc(Oc2nncc3ccccc23)cc1`, the growth was 14.3%.

Take `CCCCCCCC/C=C/CCCCCCCC1=NC(C)(C)CN1CC(C)O` (stereo not given): the growth is 17.1%.

As to `COc1cccc(/C=C2\COc3ccc(O)c(O)c3C2=O)c1OC`, the growth is 16.7%.

For `C[N+]1(CCC[N+]2(C)C[C@@H]3[C@H](C2)[C@@H]2C=C[C@H]3C2)CCOCC1` (stereo not given in full), the growth is 107%.

`CCOC(=O)c1c2c(c(C)n1Cc1ccccc1)-c1nc(N)ncc1CC2`: the growth is 106%.

As for `C[C@]12CC[C@@H]3c4ccc(O)c([N+](=O)[O-])c4CC[C@H]3[C@@H]1CC[C@@H]2NS(=O)(=O)c1ccc(C(F)(F)F)cc1`, the growth was 11.8%.

On to `O=C(/C=C/c1ccc(O)c(O)c1)N1CCN(c2ccc(Cl)cc2)CC1`, for which the growth was 74.9%.

With `COc1ccc(C(=O)/C=C/c2c(Cl)nc3c(c(C)nn3-c3ccccc3)c2-c2ccc(Br)cc2)cc1`, the growth is 96.7%.

`COc1ccc2nccc(/C=C/c3ccnc4ccc(OC)cc34)c2c1`: the growth was 88.1%.

Take `O=C1NCN(CCO)CN1`: the growth is 94.1%.

Consider `CCOc1cccc(C2CC(=O)Nc3cc4c(cc32)OCO4)c1` (stereo not given), for which the growth was 82.8%.

Consider `CN1COc2ccc3ccccc3c2C1`, for which the growth is 91.8%.

For the molecule `ClC1=C(Cl)C(Cl)=C(Cl)C1=C/C=C/c1ccccc1`, the growth was -19.6% (active).

Consider `COC(=O)CCC1=C(C)/C(=C/c2[nH]c(-c3ccc[nH]3)cc2OC)N=C1C`, for which the growth was 1.82% (active).

Consider `Clc1ccc([C@@H]2C[C@@H]3Cc4cc(Br)c5ccccc5c4N2O3)c(Cl)c1`, for which the growth was 34%.

Consider `O=C1N(C2CCCCC2)C(=O)N1C1CCCCC1`, for which the growth is 42.9%.

Take `Clc1ccc2nc(Cl)c3ccccc3c2c1`: the growth is 89.7%.

For `O=c1ccn(C2OC(CO)C(O)C2F)c(=O)[nH]1` (stereo not given), the growth is 104%.

As for `Cc1cc(NC(=O)Nc2cc(Cl)ccc2C)no1`, the growth was 84.4%.

For `Cc1cc(C)c(OC(=O)CSc2nc3ccccc3c(=O)n2CCc2ccccc2)cc1C`, the growth is 93.7%.
